These results are taken from PubChem BioAssay (NCI).

The panel holds about 83,000 compounds, 20% with a hit somewhere; the sample as a whole holds those more often.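 Negative percent growth values reflect cell death: -40 means 40% of the cells present at the start died, and -100 means all died.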 Values without a mark were called inactive. Activity calls are given as the source filed them. How the source made its calls: active means growth percent below 10; inactive means the rest.

Assay in all cases: NCI-60 one-dose screen, 48 h (100 = growth as untreated, 0 = no growth, -100 = all killed)
What all share (details): 10 µM

Assay [1] has as its system HCT-15 colon.
The subject of assay [2] is HT29 colon.
Assay [3] has as its system SNB-75 CNS.
Assay [4] has as its system SNB-19 CNS.
Assay [5] concerns U251 CNS.
The test system of assay [6] is PC-3 prostate.
The subject of assay [7] is SK-MEL-5 melanoma.
For assay [8], the system named is UACC-62 melanoma.
In assay [9] the test system is LOX IMVI melanoma.
The test system of assay [10] is SK-MEL-28 melanoma.
In assay [11] the test system is SK-MEL-2 melanoma.
In assay [12] the test system is EKVX NSCLC.
The subject of assay [13] is SN12C renal.
Assay [14] concerns UO-31 renal.
In assay [15] the test system is TK-10 renal.
Assay [16] concerns ACHN renal.
Assay [17] concerns CAKI-1 renal.
Assay [18] deals with A498 renal.
Assay [19] has as its system CCRF-CEM leukemia.
For assay [20], the system named is MOLT-4 leukemia.

Consider `Cc1ccc(CNC(=O)Cc2ccc3c(c2)CN(C2CCC(=O)NC2=O)C3=O)cc1` (stereo not given), for which the growth is -20.1% (active) in assay [1]; 24.6% in assay [2]; -16.8% (active) in assay [3]; 4% (active) in assay [4]; 55.5% in [5]; 10.4% in [6]. Also, the growth in assay [7] is -70.5% (active); in [8], 40.6%; in assay [9], 71.4%; in assay [10] it was 22%; in assay [11] it was 0.232% (active); in assay [12] it was 54.5%. The growth is 4.57% (active) in [13]; -21.3% (active) in [14]; 33.2% in assay [15]; 30.5% in [16]; 52.6% in assay [17]; -9.84% (active) in assay [18]. In addition, the growth is 8.32% (active) in assay [19] and -24.9% (active) in assay [20].

With `CCOC(=O)c1c(CSc2ccccc2)n(C)c2cc(CN(C)C)c(O)c(CN(C)C)c12`, the growth in [1] was 20.5%; in [2], 19.8%; in assay [3], 89.4%; in [4], 60.2%; in assay [5] it was 30%; in assay [6], 25.1%. Moreover, the growth in assay [7] was 36.4%; in assay [8], 48.2%; in [9], 22.2%; in assay [10], 48.6%; in assay [11] it was 77.5%; in assay [12], 36.9%. Moreover, the growth was 27.2% in assay [13]; 28% in assay [14]; 75.9% in [15]; 59% in assay [16]; 57.8% in assay [17]; 118% in assay [18]. The growth is 42.7% in assay [19] and 49% in assay [20].

For `COc1ccc(CN2[C@@H](C(=O)NCc3ccc(C(=O)NO)cc3)Cc3c([nH]c4ccccc34)[C@@H]2C)cc1`, the growth was 19.1% in assay [1]; 17.6% in [2]; 15.8% in assay [3]; 40.3% in assay [4]; 33% in [5]; 29% in assay [6]. Also, the growth was -21.1% (active) in assay [7]; -20.9% (active) in assay [8]; 1.67% (active) in [9]; 17.6% in assay [10]; 2.82% (active) in assay [11]; 11.9% in assay [12]. The growth in assay [13] was 29.8%; in assay [14], 36%; in assay [15], 16.5%; in assay [16], 36%; in assay [17] it was 39.5%; in assay [18] it was -5.13% (active). Besides, the growth in [19] is 15.8%; in assay [20], 11.3%.

For `C=C(c1ccc(OC)c(N)c1)c1cc(C)nc2ccccc12`, the growth in assay [1] was 3.55% (active); in assay [2], -20.8% (active); in assay [3] it was 21.4%; in assay [4], 10.3%; in [5], 7.35% (active); in [6], 31.2%. In addition, the growth in [7] was -55% (active); in assay [8], 24.1%; in assay [9], 10.3%; in [10], 62.4%; in [11] it was -23.7% (active); in assay [12], 21.5%. In addition, the growth in [13] was 6.5% (active); in assay [14], 21.4%; in assay [15] it was 78.1%; in [16], 24.5%; in [17], 27.1%; in [18], 118%. The growth in [19] is 5.19% (active); in [20], 12.5%.

On to `COc1cnc2c(c1)C(=O)c1c-2n(CCCNC(C)C)c(=O)c2cc(OC)c(OC)cc12`, for which the growth in assay [1] was 34.6%; in assay [2], 10.5%; in [3] it was 70.7%; in [4], 25.2%; in assay [5], 30.4%; in assay [6], 48.7%. In addition, the growth in assay [7] was 47.7%; in [8] it was 18.7%; in assay [9], -88.2% (active); in [10] it was 94%; in [11] it was 107%; in assay [12], 92.6%. The growth in assay [13] was 25%; in assay [14], 29.5%; in assay [15], 87.6%; in assay [16], 3.23% (active); in assay [17], 15.2%; in assay [18], 105%. For the same compound, the growth in assay [19] is 16.2%; in assay [20], 16.5%.

Turning to `CC1=C2C(=C[C@@](C)(CO)[C@@H]2O)/C(=N\N)[C@](C)(O)C12CC2`, the growth in [1] was -17.1% (active); in assay [2], -11% (active); in assay [3] it was -85.1% (active); in assay [4], -16% (active); in assay [5] it was 12%; in assay [6], 6.9% (active). In addition, the growth in assay [7] is -61.1% (active); in [8], -81.7% (active); in [9] it was -64.3% (active); in assay [10], -67.2% (active); in assay [11], -100% (active); in assay [12], -44.2% (active). Further, the growth in assay [13] was 0.386% (active); in [14], -29.2% (active); in [15] it was 1.74% (active); in assay [16] it was -18.6% (active); in [17], 1.03% (active); in [18], -27.8% (active). In addition, the growth in [19] was 18.8%; in [20], 3.48% (active).

For `CCOC(=O)CNC(=O)CN(Cc1ccccc1)C(=O)[C@@]1(C)CCC[C@]2(C)[C@H]3C[C@H]4C(C(C)C)=C[C@]3(CC[C@H]21)[C@@H]1C(=O)OC(=O)[C@@H]14`, the growth was 18% in assay [1]; 42% in assay [2]; 81.7% in [3]; 67.7% in assay [4]; 44.4% in assay [5]; 39.2% in assay [6]. The growth is 83.5% in assay [7]; 64.4% in assay [8]; 24% in assay [9]; 82.5% in assay [10]; 82.3% in assay [11]; 67.6% in assay [12]. The growth is 69% in assay [13]; 65.5% in assay [14]; 90.3% in assay [15]; 57% in assay [16]; 88.3% in assay [17]; 110% in [18]. Besides, the growth was 15.6% in [19] and 27.8% in assay [20].
